Measured values taken from PubChem BioAssay AID2314 (National Center for Advancing Translational Sciences (NCATS), 2010).
Hit rate of the full screen: of about 300,000 compounds, about 37,000 (12%) were called active. Cut-off read from the data, not from the text of the source: active = max response mostly above about 13% (no sharp cut-off); inactive = mostly below about 14%. The sample as a whole holds a higher share of actives than the screen did.

test: Cycloheximide Counterscreen for Small Molecule Inhibitors of Shiga Toxin; settings: cell reporter, cycloheximide protein synthesis inhibition counterscreen; hits give high values; note: read at 38.3 µM for the half of the compounds with a filed dose; 0% is about no effect

SMILES | max response
COCC(=O)Nc1c(C(=O)N2CCCC2)oc2ccccc12 | 9.66% (inactive)
CCN1C(=O)/C(=c2\s/c(=C3\Sc4ccccc4N3C)c(=O)n2C)N(C)C1=S | 22.3% (active)
CCOC(=O)N1CCN(C(=O)c2ccccc2N(Cc2ccccc2)S(=O)(=O)c2ccc(OC)cc2)CC1 | -5.35% (inactive)
CN(CC(=O)N1CCN(c2ccccc2)CC1)S(=O)(=O)c1cccs1 | 29% (active)
CC(=O)c1sc(NC(=O)c2ccc(C)cc2)nc1C | 54.3% (active)
CCC(=O)c1ccc(OC(=O)/C=C/c2cc(OC)c(OC)c(OC)c2)cc1 | -6.8% (inactive)
O=C(NCc1ccc2c(c1)OCO2)c1ccc(Cl)s1 | 17.6% (active)
COc1cccc(/C=N/Nc2cc(C)nc(-c3ccccc3O)n2)c1O | 28.6% (active)
O=C(CCS(=O)(=O)c1ccc2c(c1)NC(=O)CS2)NCc1ccccc1Cl | -3.16% (inactive)
Cc1cccc(NC(=O)CCn2c(=O)oc3ccccc32)c1 | -4.29% (inactive)
CSc1ncccc1C(=O)OCC(=O)N1CCOCC1 | -5.04% (inactive)
O=C(NCCc1c[nH]c2ccccc12)c1cc2ccccc2oc1=O | 52.8% (active)
COc1ccc(CCNC(=O)c2ccccc2-c2ccccc2C(=O)O)cc1OC | -3.5% (inactive)
CCCCCCC(O)(CCN1CCCCC1)c1ccccc1 (centres undefined) | -3.74% (inactive)
Nc1ccc(Oc2ccc(Cl)cc2)cc1 | 10.9% (inactive)
Nc1nnnn1/N=C/c1cc([N+](=O)[O-])ccc1O | 1.42% (inactive)
CCOC(=O)c1ccccc1N1C(=O)C2Sc3[nH]c(=O)sc3C(/C=C/c3ccccc3)C2C1=O (centres undefined) | -1.12% (inactive)
COC(=O)c1c(NC(=O)c2ccccc2F)sc2c1C(C(=O)OC)CC2 (centres undefined) | 7.34% (inactive)
Cc1ccc(-c2cnc(NC(=O)CCC(=O)N(C)Cc3ccccc3)n2C)cc1 | 1.02% (inactive)
COc1ccc2cc(C(=O)NCC3CCCO3)[nH]c2c1 (centres undefined) | 62.1% (active)
O=C(CO/N=C/c1ccc(OC(F)F)cc1)NCc1ccc(F)cc1 | -1.6% (inactive)
S=C(NCc1cccnc1)Nc1ccc(Cl)cc1Cl | 9.37% (inactive)

SMILES | max response
CC(C)c1c(C(=O)N/N=C/c2ccccc2C(=O)O)nnn1-c1nonc1N | 23.4% (inactive)
CCCCN(CC(=O)NC(C)(C)C)C(=O)C(=O)Nc1ccc2c(c1)OCCO2 | 5.6% (inactive)
CN(C)S(=O)(=O)c1cccc(NC(=O)COC(=O)C2(c3ccccc3F)CCCC2)c1 | -2.67% (inactive)
Cc1ccc(S(=O)(=O)N(C)C)cc1NC(=O)/C=C/c1cccs1 | -3.65% (inactive)
COc1ccc(C(=O)NCc2nnc(SCC(=O)NC3=NCCS3)n2C)cc1 | -2.2% (inactive)
COc1ccc(-c2cn3ccc(C)cc3n2)cc1 | -1.85% (inactive)
Cc1nnc(NC(=O)CCCOc2ccccc2)s1 | -3.73% (inactive)
Cc1c(OC(C)C(=O)NCC2CCC(C(=O)O)CC2)ccc2c1oc(=O)c1ccccc12 (centres undefined) | -1.17% (inactive)
COc1ccc(N2CCN(C(=O)c3ccc4c(Cl)c5c(nc4c3)CCCC5)CC2)cc1 | -3.2% (inactive)
CC(=O)N/C(=C/c1ccc(OC(F)F)cc1)C(=O)O | 1.24% (inactive)
CS(=O)(=O)N(CC(=O)N1CCOCC1)c1cccc(Cl)c1Cl | 4.45% (inactive)
C[C@H](NC(=O)NCCc1ccccc1)C(=O)O | -6.82% (inactive)
CCOC(=O)c1c(/N=C/C2C(=O)CC(C)(C)CC2=O)sc(C)c1C | -5.69% (inactive)
Cc1ccc(C)c(N2CCN(C(=O)Cn3ncn4cccc4c3=O)CC2)c1 | -1.35% (inactive)
O=C(NCCCc1ccccc1)c1cc(COc2c(F)cccc2F)on1 | 31.8% (active)
CCC(=O)N1CCCc2ccccc21 | -1.65% (inactive)
Cc1cccnc1CCNC(=O)C1CCC(=O)N(Cc2cccc(F)c2)C1 (centres undefined) | -2.2% (inactive)
C=CCCN(C(Cc1ccccc1)C(=O)OC)S(=O)(=O)c1cc(Br)ccc1Br (centres undefined) | -0.573% (inactive)
CCCN1CCC(=O)N(C(CSc2ccc(OC)cc2)Cc2ccccc2)CC1 (centres undefined) | 6.9% (inactive)
CCOc1ccc2cc(C#N)c(SCC(=O)OC)nc2c1 | 26.6% (active)
O=C(O)c1ccccc1C(=O)NC1=NN(c2ccccc2)CC1 | -1.86% (inactive)
O=C1N/C(=C/c2cccn2-c2ccccc2)C(=O)N1c1cccc(Cl)c1 | 34.8% (active)

SMILES | max response
COC(=O)c1sccc1NC(=O)COc1ccc(Cl)cc1 | 18% (active)
O=C(NCCCN1CCOCC1)c1cnn2c(-c3ccccc3)cc(-c3ccccc3)nc12 | -2.91% (inactive)
O=C(O)Cc1ccc(NCc2ccccc2Cl)cc1 | 23.5% (inactive)
COC(=O)Nc1nc2ccc(Sc3ccccc3)cc2[nH]1 | 27.6% (active)
CCCc1cc(C(=O)N2CCCC(CO)(CCCc3ccccc3)C2)n(C)n1 (centres undefined) | 9.31% (inactive)
CCCCN(CCCC)CCCNC(=O)CN1C(=O)COc2ccc(S(=O)(=O)N3CCC(C)CC3)cc21 | -3.42% (inactive)
CSc1nnc2ccc(-c3ccc(C)cc3)nn12 | 8.85% (inactive)
O=C1c2cccc3c([N+](=O)[O-])ccc(c23)C(=O)N1CC1CCCO1 (centres undefined) | 20% (inactive)
Cn1nc(-c2ccccc2)c(CSc2cccc(Cl)c2)c1Cl | -2.67% (inactive)
C/C(=N\NC(=O)c1cccc(N2CCCC2=O)c1)c1ccc(N)cc1 | 27% (inactive)
Cc1cccc(NS(=O)(=O)c2ccc(C(=O)NCC(C)(C)N3CCOCC3)cc2)c1C | -1.4% (inactive)
O=C(c1ccc2c(c1)OCO2)N1CCN(C(=O)c2ccco2)CC1 | -3.05% (inactive)
Cn1ncc(Br)c1C(=O)NCc1cccs1 | 2.99% (inactive)
C/C(=N\OCC(=O)Nc1ccc(Br)cc1)c1cccs1 | 7.82% (inactive)
CC(=O)Nc1ccc(NC(=S)NC(=O)/C=C/c2ccccc2)cc1 | 4.54% (inactive)
CC(=O)c1ccc(NC(=O)c2cc(-c3cccs3)on2)cc1 | 16.4% (active)
COc1ccc(C(=O)Nc2c(N)nc(SCC(=O)Nc3ccc(C(C)=O)cc3)[nH]c2=O)cc1 | 0.562% (inactive)
CCCc1cc(=O)[nH]c(SCC(=O)c2cc(C)n(CCC)c2C)n1 | 7.55% (inactive)
COc1ccc(NC(=O)N2CCC3(CC2)OCCO3)c(OC)c1 | 0.567% (inactive)
C/C(=N\NC(=O)Cc1ccc(Cl)cc1)c1ccccn1 | -1.28% (inactive)
